Drawing on ChEMBL document CHEMBL1157539, “Thousands of chemical starting points for antimalarial lead identification” (Nature, 2010), this text covers Inhibition for 40 compounds.

The first experiment deals with Plasmodium falciparum. Description: GSK_TCMDC: Inhibition of Plasmodium falciparum Dd2 in whole red blood cells, using parasite LDH activity as an index of growth. Test compounds present at 2uM. The format is functional.
Turning to `Cl.N=C(NC1CC1)c1ccc2[nH]c(CCCCCc3nc4cc(C(=N)NC5CC5)ccc4[nH]3)nc2c1`, the Inhibition (usually the drop in the measured response relative to a control, in per cent) was 72%.
On to `N#Cc1ccc(-c2ccc(C(=O)NCCCCN3CCC(n4cnc5ccccc54)CC3)cc2)cc1`, for which the Inhibition is listed as 2%.
Same read-out and setting: with `O=C(N[C@H]1CCN(Cc2ccc(OCCCN3CCCCC3)cc2)C1)c1ccc(Oc2ccccc2)cc1` the figure was 11%; with `COc1ccc(-c2cn3c(C(=O)Nc4ccccc4Cl)c(-c4ccccc4)c4c3n2CCCC4)cc1`, 1%; with `CN(CCCCN)Cc1ccc(-c2ccc(Cl)cc2)cc1`, 20%.
Still for that read-out and setting: with `COc1ccc2nccc([C@@H](O)CN3CCC(NCc4ccc5c(c4)NC(=O)CO5)CC3)c2c1.Cl` the figure was 6%; with `CN(C)CCN(C)Cc1nc(-c2ccc3c(Nc4ccc(Oc5ccccc5)cc4)ccnc3c2)cs1`, 100%.
`CC(=O)Nc1cc(C(=O)Nc2cccc(-c3cccc(-c4nc5cc(C(F)(F)F)ccc5[nH]4)c3)c2)ccc1C` displayed an Inhibition of 43%.
Still for that read-out and setting: under `Br.CCOc1ccc(OCCCON2C(=N)N=C(N)NC2(C)C)cc1` stands 94%; under `CCCNC(=O)Nc1cc2cc(-c3ccc(CN4CCCC4)cc3)ccc2n2c(C)nnc12`, 11%; under `CN(C)CCN(C)Cc1ccc(-c2ccc(NC(=O)c3ccc(Cl)cc3)cc2)cc1.O=C(O)C(F)(F)F`, 19%.
The compound `COc1ccc2[nH]ccc(=NN=Cc3ccc(Cl)cc3)c2c1` registered an Inhibition of 72%.
Same read-out and setting: with `c1ccc(Oc2ccc(Nc3ccnc4cc(-c5ccc(CNCCN6CCOCC6)o5)ccc34)cc2)cc1` the figure was 99%; with `O=C1C[C@@H]([S+]([O-])Cc2nccs2)N1CCOCCCCCCc1ccc(Cl)cc1` (stereo not given in full), 0%; with `CN(C)CCOc1cc(NC(=O)Nc2cccc3c(-c4ccncc4)cccc23)ccc1I.Cl`, 28%.
Same read-out and setting: with `Cc1ccc(C2=NNC3(S2)C(=O)Nc2ccc(C)cc23)cc1` (stereo not given) the figure was 89%; with `CC(C)n1ncc2c(C(=O)N3CCCCCC3)cc(-c3ccccc3)nc21`, 42%; with `Cl.O=C(NCCCCN1CCC(c2ccc3ccccc3c2O)CC1)c1ccc(-c2ccc(Cl)cc2)cc1`, 99%.
For the compound `Cc1ccc(N2CCN(C(=O)c3cccc(-c4cncc5nc(-c6ccco6)n(C)c45)c3)CC2)nc1`, the Inhibition is recorded as 91%.
Compound `CCOc1ccc(Cc2c(C)nc3nc(N)nc(N)c3c2C)cc1.Cl` gave an Inhibition of 7%.
With `COc1cc(-n2cnc3cc(-c4ccc(Cl)cc4)sc3c2=O)ccc1OCCN1CCC(c2cccc(NC(C)=O)c2)CC1.O=C(O)/C=C\C(=O)O`, the Inhibition was 80%.
`Cl.Oc1ccc2c(CNCCc3ccccc3)c(O)ccc2c1CNCCc1ccccc1`: the Inhibition was 100%.
Still for that read-out and setting: under `CC(C)C[C@@H](/C=N/NC(N)=O)NC(=O)[C@H](CC(C)C)NC(=O)[C@H](CC(C)C)NC(=O)OCc1ccccc1` stands 99%.
Still for that read-out and setting: under `CN(C)CCCN1CCN(C(=O)c2cccc(-c3noc(C(F)(F)F)n3)c2)CC1` stands 60%; under `COc1ccc(Nc2nccc(N3CCC(NC(=O)Nc4cccc(C(C)=O)c4)C3)n2)cc1` (stereo not given), 79%; under `Oc1ccccc1-c1nc2cccnc2n1CCc1cccc(C(F)(F)F)c1`, 36%.
On the same count and under the same terms, with `Br.CCc1ccccc1OCCCON1C(=N)N=C(N)NC1(C)C` the figure was 97%.
`Cl.O=S(=O)(Nc1ccc2nccc(N3CCNCC3)c2c1)c1ccc2oc3ccccc3c2c1` had an Inhibition of 2%.
Still for that read-out and setting: under `Cc1cc(NCCC(=O)NCCOc2ccccc2)nc(NCCOc2ccccc2)n1.O=C(O)C(F)(F)F` stands 20%; under `Cc1c(S(=O)(=O)Nc2ccc3ccn(CCN(C)C)c3c2)sc2ccc(Cl)cc12.Cl`, 94%.
Consider `Cc1cc(C(=O)CN2C(=O)NC3(CCOc4ccccc43)C2=O)c(C)n1Cc1ccco1` (stereo not given), for which the Inhibition worked out at 42%.
`COc1cc(Cc2cnc(N)nc2N)cc(OC)c1OCCNC(=O)[C@@H](N)CCC(=O)O.Cl`: the Inhibition was 0%.
As for `Cc1ccc(CNC(=O)[C@H](CCCN)Nc2cc(C)nc(Nc3ccccc3)n2)cc1.O=C(O)C(F)(F)F`, the Inhibition was determined as 0%.
Compound `CC[C@H]1CN2CCc3c([nH]c4ccccc34)[C@@H]2C[C@@H]1CC1c2cc(OC)c(OC)cc2CCN1C.Cl` (stereo not given in full) had an Inhibition of 45%.
Same read-out and setting: with `OC(CNc1ccnc(Nc2cccc(Cl)c2)n1)c1cccc(F)c1` (stereo not given) the figure was 29%; with `Oc1ccc(CCNCc2ccc(OCc3ccccc3)c(OCc3ccccc3)c2)cc1`, 9%.
The same measure, in the same setting: with `CC(C)n1nc(C(=O)N2CCN(c3ccccc3)CC2)c2ccccc2c1=O` the figure was 3%; with `CCn1c(Sc2ccc(C#N)c([N+](=O)[O-])c2)nnc1-c1ccc(OC)cc1`, 94%; with `CS(=O)(=O)c1cccc2sc(N3CCN(C(=O)c4ccc([N+](=O)[O-])o4)CC3)nc12`, 61%.
Still for that read-out and setting: under `O=C(Nc1ccc(Cl)c(Cl)c1)Nc1ccc2nccc(N3CCN(Cc4ccccc4)CC3)c2c1` stands 100%.

A further experiment deals with HepG2. Description: GSK_TCMDC: Percent inhibition of human HepG2 cell line. Test compounds present at 10uM. Type of experiment: functional.
Regarding `Cl.N=C(NC1CC1)c1ccc2[nH]c(CCCCCc3nc4cc(C(=N)NC5CC5)ccc4[nH]3)nc2c1`, the Inhibition stood at 0%.
The same measure, in the same setting: under `N#Cc1ccc(-c2ccc(C(=O)NCCCCN3CCC(n4cnc5ccccc54)CC3)cc2)cc1` stands 15%.
As for `O=C(N[C@H]1CCN(Cc2ccc(OCCCN3CCCCC3)cc2)C1)c1ccc(Oc2ccccc2)cc1`, the Inhibition was 56%.
The same measure, in the same setting: under `COc1ccc(-c2cn3c(C(=O)Nc4ccccc4Cl)c(-c4ccccc4)c4c3n2CCCC4)cc1` stands 7%.
`CN(CCCCN)Cc1ccc(-c2ccc(Cl)cc2)cc1` registered an Inhibition of 96%.
Same read-out and setting: under `COc1ccc2nccc([C@@H](O)CN3CCC(NCc4ccc5c(c4)NC(=O)CO5)CC3)c2c1.Cl` stands 1%; under `CN(C)CCN(C)Cc1nc(-c2ccc3c(Nc4ccc(Oc5ccccc5)cc4)ccnc3c2)cs1`, 27%.
On the same count and under the same terms, under `CC(=O)Nc1cc(C(=O)Nc2cccc(-c3cccc(-c4nc5cc(C(F)(F)F)ccc5[nH]4)c3)c2)ccc1C` stands 56%.
Still for that read-out and setting: with `Br.CCOc1ccc(OCCCON2C(=N)N=C(N)NC2(C)C)cc1` the figure was 63%.
The compound `CCCNC(=O)Nc1cc2cc(-c3ccc(CN4CCCC4)cc3)ccc2n2c(C)nnc12` returned an Inhibition of 67%.
`CN(C)CCN(C)Cc1ccc(-c2ccc(NC(=O)c3ccc(Cl)cc3)cc2)cc1.O=C(O)C(F)(F)F` displayed an Inhibition of 51%.
Same read-out and setting: with `COc1ccc2[nH]ccc(=NN=Cc3ccc(Cl)cc3)c2c1` the figure was 9%; with `c1ccc(Oc2ccc(Nc3ccnc4cc(-c5ccc(CNCCN6CCOCC6)o5)ccc34)cc2)cc1`, 20%; with `O=C1C[C@@H]([S+]([O-])Cc2nccs2)N1CCOCCCCCCc1ccc(Cl)cc1` (stereo not given in full), 0%.
Same read-out and setting: under `CN(C)CCOc1cc(NC(=O)Nc2cccc3c(-c4ccncc4)cccc23)ccc1I.Cl` stands 20%; under `Cc1ccc(C2=NNC3(S2)C(=O)Nc2ccc(C)cc23)cc1` (stereo not given), 35%; under `CC(C)n1ncc2c(C(=O)N3CCCCCC3)cc(-c3ccccc3)nc21`, 0%.
On the same count and under the same terms, under `Cl.O=C(NCCCCN1CCC(c2ccc3ccccc3c2O)CC1)c1ccc(-c2ccc(Cl)cc2)cc1` stands 84%.
In turn, `Cc1ccc(N2CCN(C(=O)c3cccc(-c4cncc5nc(-c6ccco6)n(C)c45)c3)CC2)nc1` came in with an Inhibition of 0%.
In turn, `CCOc1ccc(Cc2c(C)nc3nc(N)nc(N)c3c2C)cc1.Cl` registered an Inhibition of 63%.
The compound `COc1cc(-n2cnc3cc(-c4ccc(Cl)cc4)sc3c2=O)ccc1OCCN1CCC(c2cccc(NC(C)=O)c2)CC1.O=C(O)/C=C\C(=O)O` showed an Inhibition of 61%.
For `Cl.Oc1ccc2c(CNCCc3ccccc3)c(O)ccc2c1CNCCc1ccccc1`, the Inhibition is recorded as 24%.
In turn, `CC(C)C[C@@H](/C=N/NC(N)=O)NC(=O)[C@H](CC(C)C)NC(=O)[C@H](CC(C)C)NC(=O)OCc1ccccc1` showed an Inhibition of 41%.
Still for that read-out and setting: under `CN(C)CCCN1CCN(C(=O)c2cccc(-c3noc(C(F)(F)F)n3)c2)CC1` stands 0%; under `COc1ccc(Nc2nccc(N3CCC(NC(=O)Nc4cccc(C(C)=O)c4)C3)n2)cc1` (stereo not given), 29%; under `Oc1ccccc1-c1nc2cccnc2n1CCc1cccc(C(F)(F)F)c1`, 4%.
Still for that read-out and setting: with `Br.CCc1ccccc1OCCCON1C(=N)N=C(N)NC1(C)C` the figure was 77%; with `Cl.O=S(=O)(Nc1ccc2nccc(N3CCNCC3)c2c1)c1ccc2oc3ccccc3c2c1`, 16%; with `Cc1cc(NCCC(=O)NCCOc2ccccc2)nc(NCCOc2ccccc2)n1.O=C(O)C(F)(F)F`, 8%.
Still for that read-out and setting: with `Cc1c(S(=O)(=O)Nc2ccc3ccn(CCN(C)C)c3c2)sc2ccc(Cl)cc12.Cl` the figure was 15%; with `Cc1cc(C(=O)CN2C(=O)NC3(CCOc4ccccc43)C2=O)c(C)n1Cc1ccco1` (stereo not given), 13%; with `COc1cc(Cc2cnc(N)nc2N)cc(OC)c1OCCNC(=O)[C@@H](N)CCC(=O)O.Cl`, 0%.
As for `Cc1ccc(CNC(=O)[C@H](CCCN)Nc2cc(C)nc(Nc3ccccc3)n2)cc1.O=C(O)C(F)(F)F`, the Inhibition came out at 0%.
Same read-out and setting: with `CC[C@H]1CN2CCc3c([nH]c4ccccc34)[C@@H]2C[C@@H]1CC1c2cc(OC)c(OC)cc2CCN1C.Cl` (stereo not given in full) the figure was 31%; with `OC(CNc1ccnc(Nc2cccc(Cl)c2)n1)c1cccc(F)c1` (stereo not given), 16%.
Compound `Oc1ccc(CCNCc2ccc(OCc3ccccc3)c(OCc3ccccc3)c2)cc1` registered an Inhibition of 31%.
Still for that read-out and setting: with `CC(C)n1nc(C(=O)N2CCN(c3ccccc3)CC2)c2ccccc2c1=O` the figure was 34%; with `CCn1c(Sc2ccc(C#N)c([N+](=O)[O-])c2)nnc1-c1ccc(OC)cc1`, 0%.
Still for that read-out and setting: with `CS(=O)(=O)c1cccc2sc(N3CCN(C(=O)c4ccc([N+](=O)[O-])o4)CC3)nc12` the figure was 0%.
`O=C(Nc1ccc(Cl)c(Cl)c1)Nc1ccc2nccc(N3CCN(Cc4ccccc4)CC3)c2c1` registered an Inhibition of 31%.
